Laboratory results from PubChem BioAssay AID1159580 (chemical genetic matrix, 2015).
Several values for one entry are separate records, joined by “and”; a condition that tells them apart may be missing. Equal values may be shown once. Hit rate of the full screen: of about 5,500 compounds, about 2,000 (36%) were called active. Inconclusive results (about 18%) are left out. No stated cut-off is given here; in the data, active means normalized growth mostly below about 0.91 (no sharp cut-off); inconclusive means no clear call, values can overlap the other calls; inactive means mostly above about 0.92. This is one part of the list.

Assay: chemical genetic growth profiling, strain panel (AID 1159580);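 further: tested at 20 µM; growth read once vehicle control cultures reached saturation at 30 °C; 1 = growth at the plate median or of vehicle wells; lower values mean less growth of the strain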
Conditions: S. cerevisiae deletion strains, growth OD

Measured: normalized growth

CC1(C)O[C@H]2[C@H](O)C[C@](O)(C(N)=O)C[C@H]2O1
inactive: locus YAL013W, strain DEP1, active compounds read low 1.01 | locus YAL021C, strain ccr4, active compounds read low 0.996 | locus YAL026C, strain drs2, active compounds read low 1.04 | locus YAL030W, strain snc1, active compounds read low 1.01 | locus YBL061C, strain skt5, active compounds read low 1.01 | locus YBR009C, strain hhf1, active compounds read low 1.02 | locus YBR021W, strain FUR4, active compounds read low 1.02 | locus YBR023C, strain chs3, active compounds read low 1.02 | locus YBR171W, strain sec66, active compounds read low 1.03 | locus YBR229C, strain ROT2, active compounds read low 1.03 | locus YBR231C, strain swc5, active compounds read low 1.01 | locus YBR279W, strain paf1, active compounds read low 1.01 | locus YCL011C, strain gbp2, active compounds read low 1.01 | locus YCL016C, strain dcc1, active compounds read low 1.01 | locus YCL029C, strain bik1, active compounds read low 1.04 | locus YCL061C, strain MRC1, active compounds read low 1.01 | locus YCL069W, strain vba3, active compounds read low 1.02 | locus YCR088W, strain abp1, active compounds read low 1.01 | locus YDL005C, strain med2, active compounds read low 1.01 | locus YDL035C, strain GPR1, active compounds read low 1.05 | locus YDL040C, strain nat1, active compounds read low 1.01 | locus YDL074C, strain BRE1, active compounds read low 1.12 | locus YDL101C, strain DUN1, active compounds read low 1.03 | locus YDL185W, strain tfp1, active compounds read low 1.02 | locus YDL192W, strain arf1, active compounds read low 1.05 | locus YDR001C, strain nth1, active compounds read low 1.01 | locus YDR069C, strain doa4, active compounds read low 1.01 | locus YDR101C, strain arx1, active compounds read low 1.01 | locus YDR137W, strain rgp1, active compounds read low 1.04 | locus YDR159W, strain sac3, active compounds read low 1.06 | locus YDR162C, strain NBP2, active compounds read low 1.04 | locus YDR195W, strain ref2 1.01 | locus YDR297W, strain sur2, active compounds read low 1.01 | locus YDR318W, strain mcm21, active compounds read low 1.04 | locus YDR334W, strain swr1, active compounds read low 1.03 | locus YDR335W, strain msn5, active compounds read low 1.02 | locus YDR388W, active compounds read low 1.01 | locus YDR392W, strain spt3, active compounds read low 0.959 | locus YDR502C, strain sam2, active compounds read low 1.03 | locus YEL003W, strain gim4, active compounds read low 1.02 | locus YEL037C, strain rad23, active compounds read low 1.02 | locus YEL061C, strain CIN8 (second series), active compounds read low 1.02 | locus YER015W, strain faa2, active compounds read low 1.02 | locus YER016W, strain bim1, active compounds read low 1.01 | locus YER110C, active compounds read low 1.03 | locus YER111C, strain swi4, active compounds read low 0.996 | locus YER155C, strain BEM2 (second series), active compounds read low 1.03 | locus YER155C, strain BEM2, active compounds read low 0.997 | locus YER167W, strain BCK2, active compounds read low 1.02 | locus YFR010W, strain ubp6, active compounds read low 1.04 | locus YGL078C, strain dbp3, active compounds read low 1.04 | locus YGL086W, strain mad1, active compounds read low 1.01 | locus YGL167C, strain pmr1, active compounds read low 1.02 | locus YGL173C, strain kem1, active compounds read low 1.03 | locus YGL227W, strain vid30, active compounds read low 1.01 | locus YGL240W, strain doc1, active compounds read low 1.01 | locus YGL248W, strain PDE1, active compounds read low 1.05 | locus YGL253W, strain hxk2, active compounds read low 1.03 | locus YGR078C, strain PAC10, active compounds read low 1.04 | locus YGR135W, strain pre9, active compounds read low 1.05 | locus YGR252W, strain gcn5, active compounds read low 1.09 | locus YHR013C, strain ard1, active compounds read low 1.02 | locus YHR027C, strain rpn1, active compounds read low 1.03 | locus YHR030C, strain SLT2, active compounds read low 1.01 | locus YHR079C, strain IRE1 (second series), active compounds read low 1.03 | locus YHR079C, strain IRE1, active compounds read low 0.99 | locus YHR094C, strain hxt1, active compounds read low 1.02 | locus YHR129C, strain ARP1, active compounds read low 1.04 | locus YHR142W, strain chs7, active compounds read low 1.03 | locus YHR200W, strain rpn10, active compounds read low 1.05 | locus YIL066C, strain RNR3, active compounds read low 1.03 | locus YIL073C, strain SPO22, active compounds read low 1.16 | locus YIL125W, strain kgd1, active compounds read low 1.01 | locus YIR030C, strain dcg1, active compounds read low 1.03 | locus YJL092W, strain hpr5, active compounds read low 1.01 | locus YJL095W, strain BCK1 (second series), active compounds read low 1.02 | locus YJL095W, strain BCK1, active compounds read low 1.1 and 1.02 | locus YJL115W, strain asf1, active compounds read low 1.01 | locus YJL129C, strain trk1, active compounds read low 1.01 | locus YJL134W, strain LCB3, active compounds read low 1.01 | locus YJL154C, strain vps35, active compounds read low 1.02 | locus YJL164C, strain tpk1, active compounds read low 1.02 | locus YJL166W, strain qcr8, active compounds read low 1.02 | locus YJL168C, strain set2, active compounds read low 1.02 | locus YJL187C, strain SWE1 (second series), active compounds read low 1.05 | locus YJL187C, strain SWE1, active compounds read low 1.01 | locus YJR043C, strain POL32, active compounds read low 1.05 | locus YJR066W, strain TOR1, active compounds read low 0.951
